# The full data set covers some 7,900 targets. This sample favours those with a hit. About 0.6% of all pairs of compound and target were hits. Unmarked numbers belong to inactive results.
# How the values were obtained:
# Experiment in all cases: log2 fold change, soluble protein after heating vs DMSO (PISA); higher = thermal stabilisation; K562 cells, 10 uM, 30 min; active = over 0.2 and 3.5 SD of the protein, either way, in both replicates (recomputed)
# [1] = compound: CC[C@@H]1C(=O)N(C)c2cnc(Nc3ccc(C(=O)NC4CCN(C)CC4)cc3OC)nc2N1C1CCCC1
# In short: (§1)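 K562 cells at 2×10^6 cells/mL were exposed to 10 μM compound for 30 min, then aliquots were heated for 3 min across 48°C-58°C, pooled, and extracted in PBS containing 0.5% NP-40 at 4°C. The supernatant after 21,000xg for 90 min was taken as soluble protein and measured by TMTpro 16plex LC-MS/MS with channel sums equalised. Thermal stability is reported relative to control samples, with values from duplicates. Fold changes are given on a log2 scale.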
# volasertib = compound: CC[C@@H]1C(=O)N(C)c2cnc(Nc3ccc(C(=O)N[C@H]4CC[C@H](N5CCN(CC6CC6)CC5)CC4)cc3OC)nc2N1C(C)C [volasertib]
# In short: as §1
# [2] = compound: CC[C@H](C)N1C=C(C2=C(C=C(C=C21)C3=CN=C(C=C3)N4CCNCC4)C(=O)NCC5=C(C=C(NC5=O)C)C)C
# In short: as §1
# epoxomicin = compound: CC[C@H](C)[C@@H](C(=O)N[C@@H]([C@@H](C)O)C(=O)N[C@@H](CC(C)C)C(=O)[C@]1(CO1)C)NC(=O)[C@H]([C@@H](C)CC)N(C)C(=O)C [epoxomicin]
# In short: as §1
# [3] = compound: CCn1c(C(=O)N(C2CC2)C2CC2)cc2c3c(ncn3C)c(Nc3cc(C)n(C)n3)nc21
# In short: as §1
# [4] = compound: CCn1cc(-c2ccnc3[nH]c(-c4cccc(CN(C)C)c4)cc23)c(-c2ccc(NC(=O)N(C)C)cc2)n1
# In short: as §1
# [5] = compound: CN(C)CC(=O)Nc1ccc2[nH]c(=O)c3ccccc3c2c1
# In short: as §1
# rosiglitazone = compound: CN(CCOC1=CC=C(C=C1)C[C@H]2C(=O)NC(=O)S2)C3=CC=CC=N3 (racemic) [rosiglitazone]
# In short: as §1
# [6] = compound: CN1C2=C(C3=C1C(=O)N(N=C3)CC4=CC(=CC=C4)N)SC(=C2)S(=O)C
# In short: as §1
# [7] = compound: CN1CCC(CNc2ccc3ncc(-c4cccc(OC(F)(F)F)c4)n3n2)CC1
# In short: as §1
# saracatinib = compound: CN1CCN(CCOc2cc(OC3CCOCC3)c3c(Nc4c(Cl)ccc5c4OCO5)ncnc3c2)CC1 [saracatinib]
# In short: as §1
# sotrastaurin = compound: CN1CCN(c2nc(C3=C(c4c[nH]c5ccccc45)C(=O)NC3=O)c3ccccc3n2)CC1 [sotrastaurin]
# In short: as §1
# alvocidib = compound: CN1CC[C@H](c2c(O)cc(O)c3c(=O)cc(-c4ccccc4Cl)oc23)[C@H](O)C1 [alvocidib]
# In short: as §1
# Tubastatin A = compound: CN1CCc2c(c3ccccc3n2Cc2ccc(C(=O)NO)cc2)C1 [Tubastatin A]
# In short: as §1
# [8] = compound: CNC(=O)C1=CC=CC=C1NC2=NC(=NC=C2Cl)NC3=C(C=C(C=C3)N4CCOCC4)OC
# In short: as §1
# defactinib = compound: CNC(=O)c1ccc(Nc2ncc(C(F)(F)F)c(NCc3nccnc3N(C)S(C)(=O)=O)n2)cc1 [defactinib]
# In short: as §1
# rucaparib = compound: CNCc1ccc(-c2[nH]c3cc(F)cc4c3c2CCNC4=O)cc1 [rucaparib]
# In short: as §1
# [9] = compound: CNc1nc(-c2ccc3c(N)n[nH]c3c2)cc(N2C[C@@H](C(=O)NC3CCCCC3)CC[C@H]2C)n1
# In short: as §1
# encorafenib = compound: COC(=O)N[C@@H](C)CNc1nccc(-c2cn(C(C)C)nc2-c2cc(Cl)cc(NS(C)(=O)=O)c2F)n1 [encorafenib]
# In short: as §1
# [10] = compound: COC(=O)[C@H](CCSC)NC(=O)C1=C(C=C(C=C1)NC[C@H](CS)N)C2=CC=CC=C2
# In short: as §1
# Sequence of UniProt O43592 (O43592 whole entry, looked up): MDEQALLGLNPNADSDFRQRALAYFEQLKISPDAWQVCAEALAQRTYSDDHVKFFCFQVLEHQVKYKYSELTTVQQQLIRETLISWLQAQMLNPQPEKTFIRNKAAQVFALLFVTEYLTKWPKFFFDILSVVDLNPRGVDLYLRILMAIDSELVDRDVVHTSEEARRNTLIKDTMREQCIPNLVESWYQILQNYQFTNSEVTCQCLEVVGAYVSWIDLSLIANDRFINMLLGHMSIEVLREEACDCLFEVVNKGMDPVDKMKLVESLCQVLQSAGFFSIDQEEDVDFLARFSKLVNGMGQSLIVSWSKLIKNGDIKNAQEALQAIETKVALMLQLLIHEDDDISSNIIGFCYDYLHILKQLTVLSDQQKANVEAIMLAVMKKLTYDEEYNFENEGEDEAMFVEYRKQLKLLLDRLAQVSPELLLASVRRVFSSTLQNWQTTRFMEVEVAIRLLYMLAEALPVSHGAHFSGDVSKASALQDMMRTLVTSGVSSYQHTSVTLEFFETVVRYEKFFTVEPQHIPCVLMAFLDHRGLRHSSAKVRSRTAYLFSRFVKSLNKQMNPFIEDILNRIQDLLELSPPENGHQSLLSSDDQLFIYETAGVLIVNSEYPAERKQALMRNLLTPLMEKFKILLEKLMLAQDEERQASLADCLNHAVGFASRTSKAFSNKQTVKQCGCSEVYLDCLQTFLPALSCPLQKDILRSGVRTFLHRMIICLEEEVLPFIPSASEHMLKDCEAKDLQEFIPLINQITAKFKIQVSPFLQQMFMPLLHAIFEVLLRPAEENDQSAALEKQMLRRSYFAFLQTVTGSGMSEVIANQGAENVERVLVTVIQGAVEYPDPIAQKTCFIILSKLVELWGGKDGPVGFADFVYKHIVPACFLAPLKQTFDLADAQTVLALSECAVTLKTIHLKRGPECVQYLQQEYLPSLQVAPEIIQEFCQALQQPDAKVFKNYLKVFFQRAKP
# Sequence of UniProt A0JNW5 (A0JNW5 whole entry, looked up): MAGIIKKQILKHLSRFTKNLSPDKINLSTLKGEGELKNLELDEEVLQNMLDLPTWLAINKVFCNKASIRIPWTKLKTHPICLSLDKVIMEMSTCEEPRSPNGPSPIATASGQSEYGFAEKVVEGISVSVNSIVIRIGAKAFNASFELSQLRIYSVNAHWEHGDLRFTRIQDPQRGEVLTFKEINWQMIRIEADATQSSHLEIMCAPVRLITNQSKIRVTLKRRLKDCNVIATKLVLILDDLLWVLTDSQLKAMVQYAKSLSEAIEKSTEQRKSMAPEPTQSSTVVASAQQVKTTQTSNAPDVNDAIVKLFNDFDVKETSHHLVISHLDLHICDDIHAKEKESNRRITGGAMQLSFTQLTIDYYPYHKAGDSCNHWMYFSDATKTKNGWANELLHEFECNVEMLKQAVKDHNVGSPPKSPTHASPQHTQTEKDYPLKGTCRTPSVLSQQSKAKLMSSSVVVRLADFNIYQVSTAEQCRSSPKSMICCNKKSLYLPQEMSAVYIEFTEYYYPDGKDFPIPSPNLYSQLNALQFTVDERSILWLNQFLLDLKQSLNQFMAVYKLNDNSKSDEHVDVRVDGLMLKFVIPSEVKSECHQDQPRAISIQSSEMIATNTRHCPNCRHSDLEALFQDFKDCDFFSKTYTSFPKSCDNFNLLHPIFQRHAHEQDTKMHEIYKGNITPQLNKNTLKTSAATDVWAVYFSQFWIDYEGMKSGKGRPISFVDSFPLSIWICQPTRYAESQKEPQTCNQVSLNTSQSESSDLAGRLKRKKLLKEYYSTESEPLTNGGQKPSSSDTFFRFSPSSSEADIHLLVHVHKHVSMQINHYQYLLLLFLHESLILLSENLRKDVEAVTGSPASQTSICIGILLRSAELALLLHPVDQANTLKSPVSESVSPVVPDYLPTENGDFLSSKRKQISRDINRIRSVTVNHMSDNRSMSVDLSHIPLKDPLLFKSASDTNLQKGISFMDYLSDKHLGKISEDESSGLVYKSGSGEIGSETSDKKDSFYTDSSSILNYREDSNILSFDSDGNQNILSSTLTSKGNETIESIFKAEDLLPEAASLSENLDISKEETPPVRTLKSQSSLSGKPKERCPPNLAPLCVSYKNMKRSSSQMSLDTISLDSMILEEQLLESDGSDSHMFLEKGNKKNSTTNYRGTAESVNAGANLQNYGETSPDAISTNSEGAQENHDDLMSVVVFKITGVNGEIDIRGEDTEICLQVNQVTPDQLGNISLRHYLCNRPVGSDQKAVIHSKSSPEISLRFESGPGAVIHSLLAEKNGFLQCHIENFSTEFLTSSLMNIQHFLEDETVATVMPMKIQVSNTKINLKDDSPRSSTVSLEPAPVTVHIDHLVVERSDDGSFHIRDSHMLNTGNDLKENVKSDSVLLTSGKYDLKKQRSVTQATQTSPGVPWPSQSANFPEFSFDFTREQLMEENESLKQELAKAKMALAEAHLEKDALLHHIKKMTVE
# Sequence of UniProt O75674 (O75674 whole entry, looked up): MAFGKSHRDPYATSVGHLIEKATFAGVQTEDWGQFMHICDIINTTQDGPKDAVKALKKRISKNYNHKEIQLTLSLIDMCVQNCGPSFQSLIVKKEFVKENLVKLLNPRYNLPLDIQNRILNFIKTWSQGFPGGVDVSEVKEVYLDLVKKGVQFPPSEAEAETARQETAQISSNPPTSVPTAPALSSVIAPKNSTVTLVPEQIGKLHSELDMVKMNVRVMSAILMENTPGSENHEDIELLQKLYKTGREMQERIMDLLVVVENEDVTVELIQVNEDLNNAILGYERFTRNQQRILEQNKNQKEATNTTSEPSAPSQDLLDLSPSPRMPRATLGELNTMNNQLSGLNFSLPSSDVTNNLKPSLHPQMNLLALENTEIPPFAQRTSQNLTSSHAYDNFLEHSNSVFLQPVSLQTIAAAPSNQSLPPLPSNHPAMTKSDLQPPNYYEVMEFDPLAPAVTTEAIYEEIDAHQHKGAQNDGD
# Sequence of UniProt Q8TBZ6 (Q8TBZ6 whole entry, looked up): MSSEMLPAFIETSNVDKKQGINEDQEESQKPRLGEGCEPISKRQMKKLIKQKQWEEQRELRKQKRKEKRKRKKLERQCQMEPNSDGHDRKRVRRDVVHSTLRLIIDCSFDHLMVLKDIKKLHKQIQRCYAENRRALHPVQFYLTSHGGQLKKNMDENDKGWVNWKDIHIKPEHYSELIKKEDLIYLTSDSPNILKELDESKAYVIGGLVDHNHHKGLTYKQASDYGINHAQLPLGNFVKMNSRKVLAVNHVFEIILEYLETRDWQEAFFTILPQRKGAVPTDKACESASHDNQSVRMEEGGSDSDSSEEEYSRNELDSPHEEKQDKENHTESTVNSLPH
# Sequence of UniProt Q9NZ09 (Q9NZ09 whole entry, looked up): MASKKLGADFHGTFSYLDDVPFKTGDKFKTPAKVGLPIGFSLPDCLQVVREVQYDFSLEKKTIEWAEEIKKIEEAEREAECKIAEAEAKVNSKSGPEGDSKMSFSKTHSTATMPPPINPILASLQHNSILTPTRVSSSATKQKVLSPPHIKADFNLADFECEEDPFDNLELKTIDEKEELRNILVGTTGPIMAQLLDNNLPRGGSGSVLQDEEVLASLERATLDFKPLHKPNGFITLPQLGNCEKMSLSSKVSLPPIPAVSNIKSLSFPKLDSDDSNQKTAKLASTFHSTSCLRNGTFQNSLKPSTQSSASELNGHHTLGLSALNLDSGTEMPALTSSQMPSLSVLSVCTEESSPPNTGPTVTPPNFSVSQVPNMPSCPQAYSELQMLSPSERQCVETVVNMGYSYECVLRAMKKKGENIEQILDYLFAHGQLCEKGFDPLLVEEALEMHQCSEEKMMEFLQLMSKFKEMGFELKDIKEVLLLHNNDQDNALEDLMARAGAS
# Sequence of UniProt Q5R3I4 (Q5R3I4 whole entry, looked up): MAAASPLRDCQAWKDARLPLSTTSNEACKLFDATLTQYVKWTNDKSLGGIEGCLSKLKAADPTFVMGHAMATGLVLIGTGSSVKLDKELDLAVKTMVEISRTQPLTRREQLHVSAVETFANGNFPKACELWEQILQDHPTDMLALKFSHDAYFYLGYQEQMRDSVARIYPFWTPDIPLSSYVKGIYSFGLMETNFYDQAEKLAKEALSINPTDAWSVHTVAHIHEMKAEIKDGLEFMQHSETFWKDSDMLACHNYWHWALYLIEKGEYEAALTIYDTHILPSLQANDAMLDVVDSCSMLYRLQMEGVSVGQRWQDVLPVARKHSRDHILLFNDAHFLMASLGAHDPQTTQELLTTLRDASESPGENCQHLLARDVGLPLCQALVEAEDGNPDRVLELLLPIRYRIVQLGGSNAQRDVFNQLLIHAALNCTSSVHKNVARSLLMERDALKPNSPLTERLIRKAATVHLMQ
# Sequence of UniProt Q969T4 (Q969T4 whole entry, looked up): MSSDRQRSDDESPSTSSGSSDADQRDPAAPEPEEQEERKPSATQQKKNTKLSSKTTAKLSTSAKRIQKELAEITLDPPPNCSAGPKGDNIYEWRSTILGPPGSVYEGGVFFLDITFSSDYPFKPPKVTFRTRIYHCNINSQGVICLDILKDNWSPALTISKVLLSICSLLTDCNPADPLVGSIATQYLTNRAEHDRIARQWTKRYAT
# Sequence of UniProt Q86SZ2 (Q86SZ2 whole entry, looked up): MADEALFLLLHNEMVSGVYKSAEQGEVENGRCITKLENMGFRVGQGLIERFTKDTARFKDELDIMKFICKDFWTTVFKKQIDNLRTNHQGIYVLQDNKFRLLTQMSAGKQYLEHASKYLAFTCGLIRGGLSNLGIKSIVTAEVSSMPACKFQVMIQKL
# Sequence of UniProt Q53S58 (Q53S58 whole entry, looked up): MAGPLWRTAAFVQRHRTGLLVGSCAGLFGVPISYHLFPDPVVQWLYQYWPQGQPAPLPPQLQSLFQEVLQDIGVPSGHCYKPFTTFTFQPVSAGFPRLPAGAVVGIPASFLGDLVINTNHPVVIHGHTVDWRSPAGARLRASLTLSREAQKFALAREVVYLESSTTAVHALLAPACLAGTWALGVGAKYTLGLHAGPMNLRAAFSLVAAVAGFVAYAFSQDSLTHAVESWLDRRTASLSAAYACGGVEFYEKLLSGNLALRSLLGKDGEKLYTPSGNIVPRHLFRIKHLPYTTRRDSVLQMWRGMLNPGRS
Target,log2 fold change [1],log2 fold change (volasertib),log2 fold change [2],log2 fold change (epoxomicin),log2 fold change [3],log2 fold change [4],log2 fold change [5],log2 fold change (rosiglitazone),log2 fold change [6],log2 fold change [7],log2 fold change (saracatinib),log2 fold change (sotrastaurin),log2 fold change (alvocidib),log2 fold change (Tubastatin A),log2 fold change [8],log2 fold change (defactinib),log2 fold change (rucaparib),log2 fold change [9],log2 fold change (encorafenib),log2 fold change [10]
UBE2E3 (UniProt Q969T4),-0.124,-0.377 (active),-0.008,-0.052,0.051,-0.11,0.022,0.059,-0.005,-0.24,-0.03,-0.044,-0.085,-0.074,0.067,-0.162,-0.014,-0.022,0.017,-0.067
TRAPPC6B (UniProt Q86SZ2),-0.015,-0.002,-0.011,0.146,0.009,-0.05,-0.01,-0.008,-0.026,-0.08,0.035,-0.068,-0.055,0.031,-0.034,-0.046,0.012,0.008,-0.02,0.022
TMEM63B (UniProt Q5T3F8),-0.001,0.071,-0.019,0.039,0.041,0.011,-0.052,-0.052,0.042,-0.073,-0.084,-0.055,0.021,-0.015,0.019,0.015,-0.004,-0.068,0.023,0
TXNRD1 (UniProt Q16881),0.004,0.05,0.006,0.054,-0.032,-0.049,-0.003,0.067,-0.096,-0.006,-0.012,0.058,-0.05,-0.001,0.022,-0.015,-0.113,0.032,-0.033,-0.001
USP14 (UniProt P54578),-0.08,-0.197,0.053,0.106,-0.005,-0.011,0.003,0.007,-0.082,-0.072,-0.007,-0.013,-0.047,0.033,0.012,-0.064,-0.025,-0.01,0.044,-0.021
UHRF1BP1L (UniProt A0JNW5),0.165,0.034,-0.009,-0.022,-0.018,-0.086,0.02,0.028,-0.079,0.1,-0.01,0,-0.037,0.031,-0.051,-0.024,-0.052,0.05,-0.02,-0.029
TMEM177 (UniProt Q53S58),-0.092,0.051,0.047,-0.052,0.002,0.048,0.219,0.035,-0.103,-0.075,0.078,0.014,0.031,0.08,0.005,-0.046,0.009,-0.003,-0.02,0.024
VPS53 isoform 4 (UniProt Q5VIR6),-0.095,-0.358 (active),0.033,0.041,-0.094,0.022,0.007,0.023,0.016,-0.128,0.029,-0.102,-0.146,0.017,-0.009,-0.056,0.061,-0.028,0.06,-0.001
TMEM106B (UniProt Q9NUM4),0.025,-0.032,-0.05,-0.11,-0.026,-0.007,-0.05,0.022,0.012,-0.13,0.123,0.027,0.02,-0.121,-0.037,0.021,-0.007,-0.145,-0.037,-0.059
UBAP1 isoform 4 (UniProt Q9NZ09),-0.012,-0.545 (active),0,0.092,-0.037,0.006,-0.034,0.022,0.023,-0.089,-0.023,-0.032,-0.038,0.007,-0.028,-0.08,0.089,-0.053,-0.05,0.006
USP24 (UniProt Q9UPU5),-0.04,-0.1,-0.047,0.073,-0.072,-0.062,0.055,-0.025,-0.123,0.137,0.033,0.092,-0.061,-0.143,0.034,-0.079,-0.03,0.278,0.048,-0.034
TRMT10A (UniProt Q8TBZ6),0.016,-0.013,0.033,0.003,-0.026,-0.037,0.047,0.034,-0.135,-0.075,-0.028,-0.024,-0.12,-0.038,0.054,-0.06,0.016,0.032,0.026,0.036
TOM1L1 (UniProt O75674),0.072,-0.052,0.027,0.013,-0.023,-0.004,0.043,0.062,-0.053,0.385 (active),-0.003,0.019,-0.046,-0.066,-0.043,-0.042,-0.02,-0.026,-0.042,-0.041
TTC38 (UniProt Q5R3I4),0.076,0.253,0.041,0.012,-0.017,-0.05,0.136,-0.015,-0.049,-0.039,-0.045,0.086,-0.132,0.578 (active),-0.062,-0.262,0.435,0.293,-0.02,-0.011
XPOT (UniProt O43592),-0.363 (active),-0.855 (active),0.04,-0.033,0,0.021,0.058,0.059,-0.028,-0.16,0.017,-0.102,-0.023,0.026,0.076,-0.022,0.005,-0.116,0.076,-0.044
TRAM1 (UniProt Q15629),-0.216,-0.161,0.031,0.008,-0.004,0.066,0.062,0.095,-0.001,-0.759 (active),-0.007,-0.025,-0.02,-0.052,-0.208,-0.029,-0.132,0,0.179,-0.052

# From the supplement of paper PMC10849652
